# TDP1 cell CPT: DT40-hTDP1 cell growth loss with CPT; AID 686979; chicken DT40 Tdp1-/-;hTDP1 cells + 20 nM CPT, ATP luminescence, 48 h; Potency, µM (doses to about 46.2 µM), without a hit: top-dose activity change, negative = growth inhibition, usual class: inhibitors; 420,000 compounds, 12% hits; further: on the % scale 0 is the no-effect control and ±100 the full control effect; nearly all actives have a fitted effect of over 55% in size
#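 Chicken DT40 Tdp1-/- cells complemented with human TDP1, 400 cells/well, exposed to compounds plus 20 nM camptothecin for at least 48 h at 37 C; viability read as ATP content by CellTiter-Glo luminescence.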
# TDP1 cell noCPT: qHTS for Inhibitors of human tyrosyl-DNA phosphodiesterase 1 (TDP1): qHTS in cells in absence of CPT; DT40 Tdp1-/- hTDP1 cells, no CPT, ATP luminescence, 48 h; Potency, µM (top dose mostly 46.2 µM), for inactives: at the highest dose activity change, negative = growth inhibition, usual class: inhibitors; 420,000 compounds, 15% hits; further: on the % scale 0 is the no-effect control and ±100 the full control effect; nearly all actives have a fitted effect of over 55% in size
#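 DT40 Tdp1-/-;hTDP1 cells, no CPT (DMSO vehicle only), 400 cells/well; compounds pin-transferred; ≥48 hr, 37 °C; CellTiter-Glo 30 min RT dark, luminescence read.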
# HepG2 viability: kills HepG2 cells in TGF-b inhibitor counter-screen | AID 588856 | 410,000 compounds, 0.76% hits | HepG2 CAGA-GFP viability, ATP luminescence, 18 h | Potency, µM (titrated, usually from 46.1 µM), inactives show at the highest dose activity change, negative = cytotoxicity, most hits filed as cytotoxic
#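 CellTiter-Glo luminescence gave cytotoxicity after 18 hours at 37 degrees C. The cells were HepG2 CAGA-GFP in 1% FBS DMEM, stimulated with 500 pg/mL TGF-beta after compound addition. %Activity was normalised to no-cell wells (complete cell-killing) and DMSO (no toxicity), and curves were fitted and classified.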
# HT1080NT lethal: kills 2HG-producing HT-1080-NT fibrosarcoma cells. HT-1080-NT fibrosarcoma viability, CellTiter-Glo ATP luminescence, 48 h. Potency, µM (titrated, usually from 46.1 µM), inactives show at the top dose activity, negative = less viability, usual class: cytotoxic. 360,000 compounds, 1.6% hits. AID 686970;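 further: NT is the 2HG producing partner of a matched IDH1 knockdown line; 0% = DMSO-treated cells and -100% = media-only wells without cells; nearly all actives have a fitted effect of over 55% in size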
#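 Toxicity toward the 2HG-producing NT line was scored as %Activity, normalised to DMSO and no-cell wells, from CellTiter-Glo luminescence after 48 hours' treatment.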
# HT1080 IDH1KD tx: kills HT-1080 cells with IDH1 knockdown; HT-1080 IDH1 knockdown viability, ATP luminescence, 48 h; AID 686971; 360,000 compounds, 2% hits; Potency, µM (highest dose often 46.1 µM), for inactives: top-dose activity, negative = toxicity, usual class: cytotoxic;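 further: 0% = DMSO wells and -100% = cell-free medium wells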
#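 Cytotoxicity counter-line: IDH1KD HT-1080, 48 h, CellTiter-Glo. Curves classed by r2, magnitude and activity.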
# TGFb SMAD3 inh: inhibitors of TGF-b signaling; Potency, µM (titrated, usually from 46.1 µM), inactives show top-dose activity, negative = inhibition, actives largely listed as inhibitors; 410,000 compounds, 1.2% hits; AID 588855; HepG2 CAGA-GFP TGF-b/SMAD3 reporter, GFP fluorescence, 18 h; TGF-beta stimulated, 500 pg/mL final; further: on the % scale 0 is the no-effect control and ±100 the full control effect; nearly all actives have a fitted effect of over 65% in size
#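 Inhibition of TGF-beta-driven CAGA-GFP reporter expression in HEPG2 cells is measured by cellular GFP fluorescence after 18 h stimulation with 500 pg/mL recombinant TGF-beta in 1% FBS medium at 37 degrees C.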
# The depositor's hits bear a star; ? = inconclusive; . = not tested or not shown; [ ] = remark or other dose. Rows were chosen to be rich in hits. Some 17% of all compounds tested hit in one or more screens of this group. The call rests on the fitted dose curve; in most records, active means well fitted curve in the direction sought with a large enough effect; inconclusive means small, poorly fitted or top-dose-only effect, or another doubt; inactive means no such curve, though single readings can be large; an effect the other way counts as inactive or inconclusive. Potency means the concentration at half of the fitted maximal effect.
SMILES,TDP1 cell CPT,TDP1 cell noCPT,HepG2 viability,HT1080NT lethal,HT1080 IDH1KD tx,TGFb SMAD3 inh
CCOC(=O)Cc1csc(NC(=S)NC(=O)c2ccc(F)cc2)n1,-0.5%,-24.0%,-5.7%,-2.6%,11.5%,-4.5%
Cc1ccc(-n2c(N)cc(=O)nc2SCC(=O)NC2CCCCC2)cc1C,9.5%,5.2%,-28.4%,4.0%,14.1%,-5.1%
O=c1cc(CSc2nc(NCc3ccccc3)c3ccccc3n2)nc2ccc(Cl)cn12,16.4µM*,11.6µM*,10.4%,4.4%,4.2%,-0.3%
CCCC(=O)N1CCC1(C)C(=O)Nc1ncc(C(=O)OC)s1 (stereo unspecified),0.7%,-6.8%,-1.8%,?,?,7.8%
COc1cc(C(=O)Nc2cccc(S(=O)(=O)NCc3ccco3)c2)cc(OC)c1OC,?,?,-11.7%,-5.2%,-10.4%,12.8%
O=C(c1ccco1)N1CCN(c2ncnc3c2cnn3-c2ccccc2)CC1,?,29.1µM*,0.6%,-6.9%,-11.5%,4.8%
Cc1cccc(NC(=O)C(C)Sc2nc3ccccc3c(=O)n2CCCN2CCOCC2)c1 (stereo unspecified),23.1µM*,-21.5%,-25.8%,-10.7%[9.24 µM],?,3.9%
COc1ccccc1C1CC(c2ccc(NS(C)(=O)=O)cc2)=NN1S(=O)(=O)c1ccccc1 (stereo unspecified),-13.0%,-12.4%,-19.3%,-14.6%,-23.5%,-1.1%
Cc1c(N2C(=O)c3ccccc3C2(O)c2ccccc2)c(=O)n(-c2ccccc2)n1C (stereo unspecified),12.7%,13.1%,0.4%,3.4%,11.2%,-0.9%
COCCn1c(SCC(=O)Nc2cc(C)on2)nc2c(c1=O)SCC2,7.1%,-28.5%,12.5%,1.9%,0.8%,12.2%
O=C1c2ccccc2NC(c2cccc(O)c2)N1NS(=O)(=O)c1ccccc1 (stereo unspecified),-0.8%,-31.6%,-16.6%,-1.3%,-3.1%,-1.2%
COc1ccc(COC(=O)CCS(=O)(=O)c2ccc(C)cc2)cc1,3.0%,4.4%,-2.5%,0.3%,0.4%,5.0%
COc1c(-c2coc3cc4c(cc3c2=O)CC(OC(C)=O)C(C)(C)O4)ccc2c1C=CC(C)(C)O2 (stereo unspecified),1.3µM*,0.92µM*,.,.,.,.
COc1ccc(/C=C/c2nccc3c2[nH]c2ccccc23)cc1,?,11.2µM*,-39.3%,.,.,-10.9%
Nc1nc(N)c2snnc2n1,1.6%,?,-8.7%,.,.,-17.2%
O=C(CSc1nc(-c2ccccc2)c(-c2ccccc2)[nH]1)N1CCN(S(=O)(=O)c2ccccc2)CC1,18.4µM*,18.4µM*,-44.7%,-12.6%,-17.1%,-14.0%
CC(=O)N1CCCC1c1nc2ccccc2n1Cc1cc(C)ccc1C (stereo unspecified),23.1µM*,23.1µM*,-19.7%,.,.,1.2%
COc1cccc(C2NC(c3cccc(OC)c3O)C(C)C(=O)C2C)c1O (stereo unspecified),?,?,-7.2%,?,?,22.6%
c1ccc2sc(Nc3nc4cc5c(cc4s3)OCO5)nc2c1,23.1µM*,?,-9.3%,-15.0%,-10.8%,-7.7%
CCOC(=O)Nc1ccc(C(=O)/C=C/c2ccccc2)cc1,5.17µM*,2.59µM*,-46.6%,?,?,?
CCCOc1ccc(C2C(=O)N(C3CCCCCC3)CC(=O)N2CCC)cc1OC (stereo unspecified),23.1µM*,?,-27.5%,.,.,-5.4%
Cc1cc(-c2ccc(S(=O)(=O)N(C)c3ccc(C)c(C)c3)s2)on1,3.26µM*,4.11µM*,-7.9%,?,?,?
CCN(c1ccccc1)c1cc(C)nc2nc(C)nn12,-20.4%,-18.0%,-12.0%,12.5%,0.4%,-1.1%
COc1ccc(-c2cc3nc(C)cc(N4CCN(C(=O)c5cccnc5)CC4)n3n2)cc1,?,23.1µM*,-3.4%,-0.5%,-2.0%,-0.2%
N#Cc1ccccc1NS(=O)(=O)c1cc2c3c(c1)CCN3C(=O)CC2,2.7%,-4.0%,-0.4%,-0.3%,-2.2%,-18.4%
SMILES,TDP1 cell CPT,TDP1 cell noCPT,HepG2 viability,HT1080NT lethal,HT1080 IDH1KD tx,TGFb SMAD3 inh
COC(=O)c1ccc(OC(=O)C2CSC3(C)CCC(=O)N23)cc1 (stereo unspecified),-3.9%,1.4%,-1.0%,-4.0%,-2.5%,12.3%
Cc1ccc(-n2nc(C(=O)Nc3ccc(Cl)cn3)c3c4ccccc4n(C)c3c2=O)cc1,-0.7%,-18.8%,-5.4%,.,.,-14.1%
Cc1ccc(C)c2sc(N3CCN(C(=O)c4ccco4)CC3)nc12,?,18.4µM*,-51.6%,.,.,10µM*
COc1ccc(Nc2nc3cc(C)ccc3cc2C#N)c(OC)c1,1.16µM*,0.0291µM*,2.0%,-25.0%,?,0.7%
COc1ccc(-c2cc3nc(-c4ccccc4)cc(N4CCN(C(=O)c5ccoc5)CC4)n3n2)cc1,?,8.2µM*,-17.0%,-12.8%,-12.8%,0.5%
COc1cc(/C=C/C(=O)O)cc(S(=O)(=O)Nc2ccc3c(c2)OCO3)c1OC,?,-48.6%,2.5%,-13.9%,-3.0%,-5.3%
CN1OC[C@@H]2CN(Cc3ccccc3)[C@H](c3ccc(-n4ccnc4)cc3)C[C@@H]21,-16.3%,-8.6%,-1.1%,-5.7%,-9.4%,8.3%
CCOC(=O)c1cnc(SSc2ncc(C(=O)OCC)c(N)n2)nc1N,23.1µM*,14.6µM*,6.3%,1.1%,-4.0%,3.9%
COc1ccc(OCc2cc(C(=O)N(C)Cc3cc(C)no3)no2)c(Cl)c1,-6.3%,?,1.1%,5.5%,-2.2%,2.5%
COc1ccccc1Nc1nn2c(=O)c3ccc(C(=O)N4CCCC(C)C4)cc3nc2s1 (stereo unspecified),11.6µM*,23.1µM*,8.0%,-6.3%,-17.2%,-27.0%
O=C(Nc1cccc(C(=O)N2CCN(c3cccc(Cl)c3)CC2)c1)c1ccccc1,16.4µM*,25.9µM*,-9.6%,?,-24.9%,-17.3%
CSc1ccc(/C=N/NC(=O)c2ccc(C)c(C)c2)cc1,?,23.1µM*,10.3%,-10.0%,-9.3%,-3.5%
CC(C)(C)n1nnnc1C(c1ccccc1)N1CCN(C/C=C/c2ccccc2)CC1 (stereo unspecified),?,?,-14.8%,-28.3%,-24.2%,-9.5%

# Source: PubChem
